Compound activity from PubChem.
BRCA1 expr up – qHTS Assay to Identify Small Molecule Activators of BRCA1 Expression; MCF7-BRCA1-FFLuc reporter, luminescence, 48 h; response scale: scaled: vehicle 0%, 10 µM genistein 100%; Potency, µM (series often up to 46.1 µM), usual class: activators; actives 1.1% (n = 380,000); note: nearly all actives have a fitted effect of over 80% in size
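MCF7 cells carrying a BRCA1-firefly luciferase reporter (2000 cells/well, phenol-red free MEM) were attached for 2 h at 37 °C, then given compounds for 48 h. Luminescence was read 15 min after luciferase reagent; activity normalized to genistein (10 microM) and DMSO.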
Nrf2 ARE act – qHTS of Nrf2 Activators. AREc32 ARE-luciferase reporter (MCF7-derived line), luminescence, 24 h. Potency, µM (series often up to 46.1 µM), hits mostly activators. actives 0.31% (n = 410,000); note: nearly all actives have a fitted effect of over 65% in size
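Reporter line AREc32 (ARE-Fluc), seeded overnight in OPTI-MEM with 5% FBS; compound pin-transferred, 24 hr at 37 deg C, 5% CO2; luminescent read-out.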
IL-2 act – qHTS of IL-2 Activators; IL-2 activation reporter assay, cell-based qHTS; stimulated with anti-CD3/CD4/CD28 beads; in transgenic mouse T cells; activation, % (series mostly up to about 46 µM); actives 0.065% (n = 360,000); AID 652025, 2013; in the data active = activation above about 50%; inconclusive = mostly about 30% to 49%
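Screening format: compound pinned onto unstimulated transgenic mouse T cells, 60 min incubation, then anti-CD3/anti-CD4/anti-CD28 bead stimulation for 18 hours at 37 degrees C, followed by EGFP and DsRed detection.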
a7 integrin act – qHTS for Activators of Integrin-Mediated Alleviation for Muscular Dystrophy; alpha7betagal myoblasts, beta-gal FDG fluorescence, 48 h; Potency, µM (top dose mostly 38.3 µM), hits mostly activators; actives 0.064% (n = 350,000); AID 624291, 2012; note: nearly all actives have a fitted effect of over 60% in size
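Alpha7betagal+/- myoblasts (passage 13) were plated 16-24 hr, then exposed to compounds (1:260 dilution of DMSO stock) for 48 hours at 37C. After MPER lysis, β-galactosidase reporter activity was read as FDG fluorescence (ex 480/em 540) after 30 minutes.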
N370S GC – qHTS Assay for Inhibitors and Activators of N370S glucocerebrosidase as a Potential Chaperone Treatment of Gaucher Disease; Lysosomal acid glucosylceramidase (Homo sapiens), P04062; N370S GC spleen homogenate, 4MU-glucoside fluorescence; Potency, µM (top dose mostly 59.4 µM), usual class: inhibitors; actives 0.092% (n = 330,000); AID 2101, 2009
BCR signal inh – qHTS Assay to Find Inhibitors of Chronic Active B-Cell Receptor Signaling | ABC-DLBCL IkBa-CBG/CBR reporter, luminescence ratio, 4 h | Potency, µM (doses to about 46.1 µM), hits mostly inhibitors | actives 0.05% (n = 340,000) | AID 493014, 2011; active = well fitted inhibition curve with a large enough effect in the signal ratio, with a control signal flat, not every such curve was filed as active; inconclusive = small, poorly fitted or top-dose-only effect, or effect the other way, or a change in a side signal; the % refers to the signal ratio
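TMD8 human ABC-DLBCL cells with doxycycline-inducible IκBα–green luciferase fusion and unfused red luciferase, in 0.5% FBS medium; compounds up to 46 uM, 4 h at 37C. Green/red luminescence ratio, filter-overlap corrected, fitted to concentration-response curves.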
Hits are given with their value; . = inactive; ? = inconclusive; / = not tested or not shown. This is a sample that favours compounds with a hit; in the whole collection about 1.4% have one here. Unless noted, calls come from the whole dose curve; as a rule, active = well fitted curve in the direction sought with a large enough effect; inconclusive = small, poorly fitted or top-dose-only effect, or another doubt; inactive = no such curve, though single readings can be large; an effect the other way counts as inactive or inconclusive.

SMILES	BRCA1 expr up	Nrf2 ARE act	IL-2 act	a7 integrin act	N370S GC	BCR signal inh
O=C(NCCC(=O)N1CCc2ccccc21)c1ccco1	8.9µM	.	.	.	.	?
CC#CC[N+](C)(C)CCCCCCCCCC	.	.	.	.	15.8µM	?
Cc1ccn2c(NCc3ccc4c(c3)OCO4)c(-c3ccc(O)cc3)nc2c1	.	.	.	.	13µM	?
CSc1ccc(/C=N/n2c(C)nnc2C)cc1	.	.	.	?	.	.
Cc1ccc(NC(=O)C(=O)NCC2CCCO2)cc1 (centres undefined)	10µM	.	.	.	.	?
O=C(/C=C/c1ccc(Cl)cc1)Nc1nc(-c2cccs2)ns1	/	.	/	/	/	/
Cc1cccc(-c2nnc(-c3ccccc3)o2)c1	.	11µM	.	.	.	.
COc1ccc(CNC(=O)c2ccncc2)cc1	.	.	.	.	.	.
Cc1ccc(NC(=O)c2c(C)nc3sc(C(=O)Nc4ccc(F)cc4)c(N)c3c2-c2ccc(C)o2)c(C)c1	/	.	/	/	/	/
COc1ccc(OC)c(C(Cc2ccnc3ccccc23)Cc2ccnc3ccccc23)c1	.	/	/	/	/	/
CC(=O)Oc1cc2c(c3ccccc13)CCC2=O	.	13µM	.	.	/	/
COc1cc(C(c2c(C)[nH][nH]c2=O)c2c(C)[nH][nH]c2=O)ccc1OCc1ccc([N+](=O)[O-])cc1	3.2µM	.	.	.	.	?
C/C(=C\C(=O)Nc1nccs1)c1ccccc1	8.9µM	.	.	.	.	/
Cc1cc(/C=C2\C(=O)NN(c3ccccc3)C2=O)c(C)n1-c1ccccc1O	10µM	.	.	.	.	?
O=C(c1ccc([N+](=O)[O-])o1)N1CCc2ccccc2C1	.	.	.	?	.	.
CCCCNC(=O)c1ccc2nc(-c3cccs3)c(-c3cccs3)nc2c1	.	/	/	/	/	/
O=C(O)CSc1ncnc2sc(-c3ccccc3)cc12	.	.	.	.	.	?
O=C1CSC(=S)N1Cc1cccnc1	.	8.9µM	.	.	.	?
Nc1nc2c(ncn2[C@@H]2O[C@H](CNS(=O)(=O)c3cccnc3)[C@@H](O)[C@H]2O)c(=O)[nH]1	.	.	.	/	/	/
NC(=O)c1nsc(C(=O)N(c2ccccc2)C(C(=O)NCc2ccc(F)cc2)c2ccc(O)cc2)c1N (centres undefined)	.	.	.	2.2µM	?	.
CN(c1ccccc1)S(=O)(=O)c1cccc(NC(=O)c2cc3ccccc3oc2=O)c1	11.2µM	.	.	.	.	?
COc1ccc(C(=O)O/N=C(\N)c2cccc(C)c2)cc1OC	?	.	.	10µM	.	?
Cc1ccc2onc(CC(=O)N3CCN(c4cccc(C)c4C)CC3)c2c1	/	.	/	/	/	/
O=C(Cc1ccccc1)c1ccc(N2CCOCC2)cc1	11µM	.	.	.	/	/
CC(=O)Oc1ccc(-c2cc3c(OC(C)=O)cc(OC(C)=O)cc3oc2=O)cc1	.	.	.	.	/	/
SMILES	BRCA1 expr up	Nrf2 ARE act	IL-2 act	a7 integrin act	N370S GC	BCR signal inh
O=C(c1ccc2c3n(nc2c1)-c1ccc(Cl)cc1CO3)N1CCCCC1	?	.	.	.	.	?
CCS(=O)(=O)N1CCc2cc(C(=O)Nc3ccc(Br)cc3F)ccc21	.	.	/	/	/	/
Clc1cccc(CN2CCN(Cc3nc(CCc4ccccc4)no3)CC2)c1	.	.	.	.	.	.
COc1ccc(N2CC(C(=O)N[C@@H](C)C(=O)NCCc3ccccc3)CC2=O)cc1 (some centres undefined)	.	.	.	.	.	.
CCN1CCN(CCC(=O)Nc2ccc(C)cc2)CC1	.	.	.	.	.	.
N/C(=N\OC(=O)/C=C/c1ccccc1)c1ccccc1	7.1µM	11µM	.	.	.	?
Cc1ccc(NC(=O)c2cnccn2)cc1	.	.	.	.	.	?
N#CCC(=O)N/N=C/c1ccc(OS(=O)(=O)c2ccccc2)cc1	.	.	.	.	.	.
COC(=O)[C@@H]1C=C[C@H](C)[C@H](CCOc2ccccc2)O1	/	/	/	/	.	/
N/C(=N\OC(=O)c1cccc(Br)c1)c1ccccc1	.	7.1µM	.	.	.	?
COc1cccc(NC(=O)Nc2cc(C(=O)O)ccc2C)c1	.	.	.	.	.	.
